Results published in PubChem BioAssay (NCATS).
Inconclusive results are not listed. Activity calls are given as the source filed them. Unless noted, the call rests on the fitted dose curve; in most records, active means well fitted inhibition curve with a large enough effect; inconclusive means small, poorly fitted or top-dose-only effect; inactive means flat fitted curve, though single readings scatter.

Tests used:
[1] = qHTS profiling for inhibitors of Plasmodium falciparum proliferation (AID 504749); further: nearly all actives have a fitted effect of over 60% in size; further: potency means the concentration at half of the fitted maximal effect;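 on activity, negative = inhibition: 0% = DMSO vehicle and full inhibition = artemisinin control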; conditions: P. falciparum in erythrocytes, SYBR Green DNA, 72 h
How it was run: (§1)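 Quantitative HTS: compounds pinned into medium, infected erythrocytes added (0.3% parasitemia, 2.5% hematocrit), 72 h culture at 37 C under 5% CO2. Saponin/Triton lysis with SYBR Green I, overnight RT, then fluorescence read.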

3D7 = experiment: as above; conditions: P. falciparum in erythrocytes, SYBR Green DNA, 72 h; series mostly up to 28.7 µM
How it was run: as §1

7G8 = experiment: as above; conditions: P. falciparum in erythrocytes, SYBR Green DNA, 72 h; series mostly up to 28.7 µM
How it was run: as §1

AA1029 = experiment: as above; conditions: P. falciparum in erythrocytes, SYBR Green DNA, 72 h; series mostly up to 28.7 µM
How it was run: as §1

AS120 = experiment: as above; conditions: P. falciparum in erythrocytes, SYBR Green DNA, 72 h; series mostly up to 28.7 µM
How it was run: as §1

ATS189 = experiment: as above; conditions: P. falciparum in erythrocytes, SYBR Green DNA, 72 h; series mostly up to 28.7 µM
How it was run: as §1

ATS95 = experiment: as above; conditions: P. falciparum in erythrocytes, SYBR Green DNA, 72 h; series mostly up to 28.7 µM
How it was run: as §1

C2A = experiment: as above; conditions: P. falciparum in erythrocytes, SYBR Green DNA, 72 h; series mostly up to 28.7 µM
How it was run: as §1

CP185 = experiment: as above; conditions: P. falciparum in erythrocytes, SYBR Green DNA, 72 h; series mostly up to 28.7 µM
How it was run: as §1

CP191 = experiment: as above; conditions: P. falciparum in erythrocytes, SYBR Green DNA, 72 h; series mostly up to 28.7 µM
How it was run: as §1

CP192 = experiment: as above; conditions: P. falciparum in erythrocytes, SYBR Green DNA, 72 h; series mostly up to 28.7 µM
How it was run: as §1

CP194 = experiment: as above; conditions: P. falciparum in erythrocytes, SYBR Green DNA, 72 h; series mostly up to 28.7 µM
How it was run: as §1

CP201 = experiment: as above; conditions: P. falciparum in erythrocytes, SYBR Green DNA, 72 h; series mostly up to 28.7 µM
How it was run: as §1

CP203 = experiment: as above; conditions: P. falciparum in erythrocytes, SYBR Green DNA, 72 h; series mostly up to 28.7 µM
How it was run: as §1

CP211 = experiment: as above; conditions: P. falciparum in erythrocytes, SYBR Green DNA, 72 h; series mostly up to 28.7 µM
How it was run: as §1

CP215 = experiment: as above; conditions: P. falciparum in erythrocytes, SYBR Green DNA, 72 h; series mostly up to 28.7 µM
How it was run: as §1

CP217 = experiment: as above; conditions: P. falciparum in erythrocytes, SYBR Green DNA, 72 h; series mostly up to 28.7 µM
How it was run: as §1

[2] = qHTS drug screen for cell cycle checkpoint inhibitors in PARPi-resistant BRCA-mutant ovarian cancer cell lines. (AID 1963452; calls by dose curve); conditions: PEO1/OlaR viability, CellTiter-Glo luminescence, 96 h, stronger effect = lower value
How it was run: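 PEO1, PEO4 and PEO1/OlaR ovarian cancer cells, 600 per well, exposed 96 h at 37C to a dilution series. Viability read by CellTiter-Glo luminescence, normalized to DMSO and empty wells; activity summarized as Z-AUC.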

[3] = measured here: PEO1 parental Z-AUC
[4] = at 28.7 µM (top of the series), parasite line A
[5] = at 28.7 µM (top of the series), parasite line B

CCN1/C(=C/C=C/c2sc3ccccc3[n+]2CC)Sc2ccccc21
active: Potency ([1]; parasite line A) 89.1 nM | Potency ([1]; parasite line B) 178 nM | Potency (3D7) 141 nM | Potency (7G8) 79.4 nM | Potency (AA1029) 178 nM | Potency (AS120) 199 nM | Potency (ATS189) 158 nM | Potency (ATS95) 178 nM | Potency (C2A) 126 nM | Potency (CP185) 112 nM | Potency (CP191) 100 nM | Potency (CP192) 379 nM | Potency (CP194) 478 nM | Potency (CP201) 849 nM | Potency (CP203) 675 nM | Potency (CP211) 379 nM | Potency (CP215) 675 nM | Potency (CP217) 178 nM

CCN1CCN(C(=O)N[C@@H](C(=O)N[C@@H]2C(=O)N3C(C(=O)O)=C(CSc4nnnn4C)CS[C@H]23)c2ccc(O)cc2)C(=O)C1=O
inactive: Z-AUC [2] 0.353
0.559: Z-AUC [2, 3]
0.224: Z-AUC ([2]; measured here: PEO4 Z-AUC)

CC(=O)O[C@]1(C(C)=O)CC[C@H]2[C@@H]3C=C(C)C4=CC(=O)CC[C@]4(C)[C@H]3CC[C@@]21C
inactive: Z-AUC [2] 0.958
0.601: Z-AUC [2, 3]
0.47: Z-AUC ([2]; measured here: PEO4 Z-AUC)

COc1ccccc1N1CCN(CCCCNC(=O)c2ccc(-c3ccc(C(C)=O)cc3)cc2)CC1
active: Potency (7G8) 12600 nM
inactive: activity, negative = inhibition [1, 4] 15.8% | activity, negative = inhibition [1, 5] 20.5% | Potency (3D7) | Potency (AA1029) | Potency (AS120) | Potency (ATS189) | Potency (ATS95) | Potency (C2A) | Potency (CP185) | Potency (CP191) | Potency (CP192) | Potency (CP194) | Potency (CP201) | Potency (CP203) | Potency (CP211) | Potency (CP215) | Potency (CP217)

COc1cc([C@H]2Oc3cc([C@H]4Oc5cc(O)cc(O)c5C(=O)[C@@H]4O)ccc3O[C@@H]2CO)ccc1O
inactive: Z-AUC [2] 1.43 | activity, negative = inhibition [1, 4] -10.1% | activity, negative = inhibition [1, 5] -14.4% | Potency (3D7) | Potency (AA1029) | Potency (ATS189) | Potency (ATS95) | Potency (C2A) | Potency (CP185) | Potency (CP191) | Potency (CP192) | Potency (CP201) | Potency (CP203) | Potency (CP211) | Potency (CP215) | Potency (CP217)
active: Potency (7G8) 11200 nM
1.29: Z-AUC [2, 3]
0.956: Z-AUC ([2]; measured here: PEO4 Z-AUC)

Nc1ccc(C(=O)NCC(=O)O)cc1
inactive: activity, negative = inhibition ([1]; at 12.8 µM (top of the series), parasite line A) 7.06% | activity, negative = inhibition ([1]; at 12.8 µM (top of the series), parasite line B) 8.58% | Potency (3D7) | Potency (7G8) | Potency (AA1029) | Potency (AS120) | Potency (ATS189) | Potency (ATS95) | Potency (C2A) | Potency (CP185) | Potency (CP191) | Potency (CP192) | Potency (CP194) | Potency (CP201) | Potency (CP203) | Potency (CP211) | Potency (CP215) | Potency (CP217)

C#C[C@]1(O)CC[C@H]2[C@@H]3CCc4cc(OC)ccc4[C@H]3CC[C@@]21C
inactive: Z-AUC [2] 1.12 | activity, negative = inhibition [1, 4] 1.32% | activity, negative = inhibition [1, 5] 15.1% | Potency (3D7) | Potency (7G8) | Potency (AA1029) | Potency (AS120) | Potency (ATS189) | Potency (ATS95) | Potency (C2A) | Potency (CP185) | Potency (CP191) | Potency (CP192) | Potency (CP194) | Potency (CP201) | Potency (CP211) | Potency (CP215) | Potency (CP217)
0.901: Z-AUC [2, 3]
1.32: Z-AUC ([2]; measured here: PEO4 Z-AUC)
